Test results published in the supplement of paper PMC11732987, “Enantioselective OTUD7B fragment discovery through chemoproteomics screening and high-throughput optimisation” (Communications Chemistry, 2025).

Legend:
Test in all cases: log2 ratio of Biotin-Ahx-Ub-VS probe labelling (compound/DMSO); higher = less target engagement, active = hit call of the paper (q ≤ 0.05, log2 ratio ≤ -1)
Details in all cases: treatment time: 3 h
[1] = compound: CCC1N(CCc2sccc12)C(=O)CCl
How it was run: (§1)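 HEK293T lysate (495 µg per sample, in Tris/CHAPS/IGEPAL buffer with protease inhibitors) was exposed in triplicate to compound at 50 or 200 µM, or to DMSO, for 3 h, then to Biotin-Ahx-Ub-VS (0.5 µM final) for 1 h. The labelled DUBs were enriched on NeutrAvidin, digested with LysC and trypsin, and analysed by diaPASEF LC-MS/MS. Average base-two log ratios of compound over DMSO came from median-normalised label-free quantities by unpaired t-test. Only proteins with at least 2 unique peptides were used.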

[2] = compound: CN1c2ccccc2C(CS1(=O)=O)NC(=O)CCl
How it was run: as §1

[3] = compound: Cl.ClCC(=O)N1CCc2ncncc2C1
How it was run: as §1

[4] = compound: Cl.Cn1ncc2C(CCCc12)NC(=O)CCl
How it was run: as §1

[5] = compound: ClCC(=O)NC1CCOc2ccccc12
How it was run: as §1

[6] = compound: ClCC(=O)NC1CCCc2ccccc12
How it was run: (§2)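 Average ratios of compound to vehicle were obtained by unpaired t-test. Beforehand, 495 µg samples of HEK293T lysate in buffer with protease inhibitors were treated in triplicate with compound over a concentration series or vehicle for 3 h, then with 0.5 µM final Biotin-Ahx-Ub-VS for 1 h. Labelled deubiquitinases were NeutrAvidin-enriched, digested and quantified label-free by diaPASEF LC-MS/MS in Spectronaut, normalised to the global median. Values are log2 and cover proteins with at least two unique peptides.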

[7] = compound: ClCC(=O)N[C@@H]1CCCc2ccccc12
How it was run: as §2

[8] = compound: ClCC(=O)N[C@H]1CCCc2ccccc12
How it was run: as §2

[9] = compound: CCC1N(CCc2cc(OC)c(Cl)cc12)C(=O)CCl
How it was run: as §1

[10] = compound: CCCC1N(CCc2cc(OC)c(OC)cc12)C(=O)CCl
How it was run: as §1

Measured: log2 ratio of Biotin-Ahx-Ub-VS probe labelling

YOD1 (UniProt Q5VVQ6)
Chain of UniProt Q5VVQ6 (Q5VVQ6 whole entry): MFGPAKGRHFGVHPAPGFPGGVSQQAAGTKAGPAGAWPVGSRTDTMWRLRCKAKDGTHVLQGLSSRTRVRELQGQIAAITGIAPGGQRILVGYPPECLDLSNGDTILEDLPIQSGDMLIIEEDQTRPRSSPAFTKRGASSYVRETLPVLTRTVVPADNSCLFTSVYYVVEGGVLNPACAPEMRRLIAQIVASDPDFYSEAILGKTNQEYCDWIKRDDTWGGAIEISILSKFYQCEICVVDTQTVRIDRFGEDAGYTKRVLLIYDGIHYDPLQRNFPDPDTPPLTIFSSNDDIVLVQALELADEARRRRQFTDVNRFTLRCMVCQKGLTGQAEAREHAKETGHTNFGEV
inactive: [1]; compound concentration: 50uM -0.141 | [1]; compound concentration: 200uM -0.171 | [2]; compound concentration: 50uM -0.237 | [2]; compound concentration: 200uM -0.218 | [3]; compound concentration: 50uM -0.0162 | [3]; compound concentration: 200uM -0.45 | [4]; compound concentration: 50uM 0.0347 | [4]; compound concentration: 200uM -0.0749 | [5]; compound concentration: 50uM -0.0482 | [5]; compound concentration: 200uM 0.0949 | [6]; compound concentration: 0.78uM -0.286 | [6]; compound concentration: 1.56uM -0.115 | [6]; compound concentration: 3.13uM -0.302 | [6]; compound concentration: 6.25uM -0.266 | [6]; compound concentration: 12.5uM -0.478 | [6]; compound concentration: 25uM -0.333 | [6]; compound concentration: 50uM -0.142 | [6]; compound concentration: 100uM -0.14 | [6]; compound concentration: 200uM -0.258 | [7]; compound concentration: 0.78uM -0.469 | [7]; compound concentration: 1.56uM -0.274 | [7]; compound concentration: 3.13uM -0.434 | [7]; compound concentration: 6.25uM -0.346 | [7]; compound concentration: 12.5uM -0.221 | [7]; compound concentration: 25uM -0.268 | [7]; compound concentration: 50uM -0.264 | [7]; compound concentration: 100uM -0.248 | [7]; compound concentration: 200uM -0.262 | [8]; compound concentration: 0.78uM -0.197 | [8]; compound concentration: 1.56uM -0.309 | [8]; compound concentration: 3.13uM -0.298 | [8]; compound concentration: 6.25uM -0.173 | [8]; compound concentration: 12.5uM -0.186 | [8]; compound concentration: 25uM -0.167 | [8]; compound concentration: 50uM -0.0663 | [8]; compound concentration: 100uM -0.169 | [8]; compound concentration: 200uM -0.282 | [9]; compound concentration: 50uM 0.213 | [9]; compound concentration: 200uM -0.308 | [10]; compound concentration: 50uM -0.12 | [10]; compound concentration: 200uM -0.312

COPS5 (UniProt Q92905)
Chain of UniProt Q92905 (Q92905 whole entry, looked up): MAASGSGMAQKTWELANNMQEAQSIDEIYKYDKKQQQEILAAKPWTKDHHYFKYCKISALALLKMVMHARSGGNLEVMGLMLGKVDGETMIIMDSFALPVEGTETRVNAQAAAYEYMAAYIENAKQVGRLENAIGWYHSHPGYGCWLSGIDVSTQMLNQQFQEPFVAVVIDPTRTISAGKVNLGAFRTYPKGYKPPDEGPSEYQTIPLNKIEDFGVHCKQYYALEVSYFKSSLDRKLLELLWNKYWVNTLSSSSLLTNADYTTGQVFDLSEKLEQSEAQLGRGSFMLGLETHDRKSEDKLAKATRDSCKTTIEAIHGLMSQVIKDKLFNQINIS
inactive: [1]; compound concentration: 50uM -0.164 | [1]; compound concentration: 200uM 0.0997 | [2]; compound concentration: 50uM -0.182 | [2]; compound concentration: 200uM 0.168 | [3]; compound concentration: 50uM -0.296 | [3]; compound concentration: 200uM -0.179 | [4]; compound concentration: 50uM -0.177 | [4]; compound concentration: 200uM -0.131 | [5]; compound concentration: 50uM 0.175 | [5]; compound concentration: 200uM -0.0253 | [6]; compound concentration: 0.78uM 0.0364 | [6]; compound concentration: 1.56uM -0.0289 | [6]; compound concentration: 3.13uM -0.0264 | [6]; compound concentration: 6.25uM 0.0604 | [6]; compound concentration: 12.5uM -0.134 | [6]; compound concentration: 25uM -0.0881 | [6]; compound concentration: 50uM -0.183 | [6]; compound concentration: 100uM -0.315 | [6]; compound concentration: 200uM -0.041 | [7]; compound concentration: 0.78uM -0.237 | [7]; compound concentration: 1.56uM -0.152 | [7]; compound concentration: 3.13uM -0.15 | [7]; compound concentration: 6.25uM 0.209 | [7]; compound concentration: 12.5uM -0.0611 | [7]; compound concentration: 25uM -0.26 | [7]; compound concentration: 50uM -0.29 | [7]; compound concentration: 100uM -0.155 | [7]; compound concentration: 200uM 0.052 | [8]; compound concentration: 0.78uM -0.209 | [8]; compound concentration: 1.56uM 0.0351 | [8]; compound concentration: 3.13uM -0.059 | [8]; compound concentration: 6.25uM -0.0717 | [8]; compound concentration: 12.5uM 0.171 | [8]; compound concentration: 25uM 0.148 | [8]; compound concentration: 50uM -0.0575 | [8]; compound concentration: 100uM 0.0499 | [8]; compound concentration: 200uM -0.0918 | [9]; compound concentration: 50uM 0.0938 | [9]; compound concentration: 200uM 0.311 | [10]; compound concentration: 50uM -0.111 | [10]; compound concentration: 200uM 0.0826

OTUD6B (UniProt Q8N6M0)
Chain of UniProt Q8N6M0 (Q8N6M0 whole entry): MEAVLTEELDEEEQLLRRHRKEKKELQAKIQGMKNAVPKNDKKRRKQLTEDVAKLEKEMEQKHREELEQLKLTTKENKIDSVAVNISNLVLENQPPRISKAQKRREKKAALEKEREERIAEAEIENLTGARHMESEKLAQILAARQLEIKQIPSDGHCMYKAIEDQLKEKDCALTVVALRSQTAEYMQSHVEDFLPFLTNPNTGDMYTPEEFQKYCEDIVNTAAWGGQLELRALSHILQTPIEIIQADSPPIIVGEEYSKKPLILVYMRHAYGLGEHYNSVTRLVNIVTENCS
inactive: [1]; compound concentration: 50uM -0.125 | [1]; compound concentration: 200uM -0.283 | [2]; compound concentration: 50uM -0.286 | [2]; compound concentration: 200uM -0.251 | [3]; compound concentration: 50uM -0.254 | [3]; compound concentration: 200uM -0.722 | [4]; compound concentration: 50uM 0.122 | [4]; compound concentration: 200uM -0.00452 | [5]; compound concentration: 50uM 0.0287 | [5]; compound concentration: 200uM -0.0666 | [6]; compound concentration: 0.78uM -0.127 | [6]; compound concentration: 1.56uM -0.0797 | [6]; compound concentration: 3.13uM -0.201 | [6]; compound concentration: 6.25uM -0.105 | [6]; compound concentration: 12.5uM -0.198 | [6]; compound concentration: 25uM -0.128 | [6]; compound concentration: 50uM -0.0883 | [6]; compound concentration: 100uM -0.038 | [6]; compound concentration: 200uM -0.209 | [7]; compound concentration: 0.78uM -0.264 | [7]; compound concentration: 1.56uM -0.2 | [7]; compound concentration: 3.13uM -0.167 | [7]; compound concentration: 6.25uM -0.186 | [7]; compound concentration: 12.5uM -0.156 | [7]; compound concentration: 25uM -0.268 | [7]; compound concentration: 50uM -0.175 | [7]; compound concentration: 100uM -0.224 | [7]; compound concentration: 200uM -0.168 | [8]; compound concentration: 0.78uM -0.139 | [8]; compound concentration: 1.56uM -0.177 | [8]; compound concentration: 3.13uM -0.0832 | [8]; compound concentration: 6.25uM -0.0276 | [8]; compound concentration: 12.5uM -0.0686 | [8]; compound concentration: 25uM -0.159 | [8]; compound concentration: 50uM 0.0307 | [8]; compound concentration: 100uM -0.0663 | [8]; compound concentration: 200uM -0.229 | [9]; compound concentration: 50uM 0.0279 | [9]; compound concentration: 200uM -0.78 | [10]; compound concentration: 50uM -0.398 | [10]; compound concentration: 200uM -0.676

MINDY4 (UniProt Q4G0A6)
Chain of UniProt Q4G0A6 (Q4G0A6 whole entry): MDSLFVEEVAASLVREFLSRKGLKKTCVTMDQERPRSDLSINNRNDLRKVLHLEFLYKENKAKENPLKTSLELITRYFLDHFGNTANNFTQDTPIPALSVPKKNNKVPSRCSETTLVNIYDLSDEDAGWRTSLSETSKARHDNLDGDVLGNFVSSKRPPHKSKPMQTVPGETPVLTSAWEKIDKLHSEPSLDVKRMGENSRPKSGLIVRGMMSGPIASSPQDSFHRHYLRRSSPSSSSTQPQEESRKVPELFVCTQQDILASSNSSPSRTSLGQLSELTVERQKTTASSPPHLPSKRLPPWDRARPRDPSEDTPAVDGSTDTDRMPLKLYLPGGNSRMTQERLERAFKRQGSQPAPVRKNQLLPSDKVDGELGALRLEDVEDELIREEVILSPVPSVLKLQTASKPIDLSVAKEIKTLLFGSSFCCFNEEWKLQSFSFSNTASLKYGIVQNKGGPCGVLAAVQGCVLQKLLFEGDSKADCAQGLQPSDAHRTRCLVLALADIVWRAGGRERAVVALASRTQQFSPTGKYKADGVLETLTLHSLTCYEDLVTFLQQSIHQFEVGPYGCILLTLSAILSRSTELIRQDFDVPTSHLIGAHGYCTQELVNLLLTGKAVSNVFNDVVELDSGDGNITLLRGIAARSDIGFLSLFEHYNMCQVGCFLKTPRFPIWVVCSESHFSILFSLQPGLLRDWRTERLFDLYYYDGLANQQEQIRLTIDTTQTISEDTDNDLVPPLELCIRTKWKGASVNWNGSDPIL
inactive: [1]; compound concentration: 50uM -0.62 | [1]; compound concentration: 200uM 0.797 | [2]; compound concentration: 200uM 0.688 | [3]; compound concentration: 50uM 0.73 | [3]; compound concentration: 200uM -0.108 | [4]; compound concentration: 50uM 0.308 | [4]; compound concentration: 200uM 0.136 | [5]; compound concentration: 50uM 0.825 | [5]; compound concentration: 200uM 0.522 | [7]; compound concentration: 0.78uM -0.837 | [7]; compound concentration: 12.5uM -0.893 | [9]; compound concentration: 50uM 0.0614 | [9]; compound concentration: 200uM -0.042 | [10]; compound concentration: 50uM 0.725 | [10]; compound concentration: 200uM -0.113
active: [2]; compound concentration: 50uM -4.18 | [6]; compound concentration: 0.78uM -2.83 | [6]; compound concentration: 1.56uM -3.43 | [6]; compound concentration: 3.13uM -2.24 | [6]; compound concentration: 6.25uM -2.62 | [6]; compound concentration: 12.5uM -1.89 | [6]; compound concentration: 25uM -2.3 | [6]; compound concentration: 50uM -2.78 | [6]; compound concentration: 100uM -2.85 | [6]; compound concentration: 200uM -2.45 | [7]; compound concentration: 1.56uM -1.89 | [7]; compound concentration: 3.13uM -2.16 | [7]; compound concentration: 6.25uM -1.61 | [7]; compound concentration: 25uM -2.02 | [7]; compound concentration: 50uM -1.96 | [7]; compound concentration: 100uM -1.48 | [7]; compound concentration: 200uM -1.33 | [8]; compound concentration: 0.78uM -2.37 | [8]; compound concentration: 1.56uM -1.3 | [8]; compound concentration: 3.13uM -1.21 | [8]; compound concentration: 6.25uM -3.95 | [8]; compound concentration: 12.5uM -1.25 | [8]; compound concentration: 25uM -1.1 | [8]; compound concentration: 50uM -1.99 | [8]; compound concentration: 100uM -1.91 | [8]; compound concentration: 200uM -2.54
